PubChem BioAssay AID602281 (The Scripps Research Institute Molecular Screening Center, 2012)
The whole screen tested about 360,000 compounds, of which about 2,900 (0.81%) were called active. This is one part of a sample in which actives are shown more often than they occur.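 How the source made its calls: active means inhibition above the mean inhibition across every tested compound plus 3 SD (cut at about 22% in these data); inactive means the rest.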

What follows are compounds tested against Perilipin-5 (Homo sapiens) + 1-acylglycerol-3-phosphate O-acyltransferase ABHD5 (Homo sapiens) (UniProt Q00G26+Q8WTS1) (assay: ABHD5-PLIN5 interaction inhibitors, primary screen, cell lysate, split luciferase complementation, luminescence (AID 602281;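 further: 0% = DMSO only wells and the 100% control is not disclosed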)). Details: Split G. princeps luciferase complementation, 4 h, at 4 µM, hits give high values.
Perilipin-5 (Homo sapiens) + 1-acylglycerol-3-phosphate O-acyltransferase ABHD5 (Homo sapiens), sequence (Q00G26 whole entry, looked up): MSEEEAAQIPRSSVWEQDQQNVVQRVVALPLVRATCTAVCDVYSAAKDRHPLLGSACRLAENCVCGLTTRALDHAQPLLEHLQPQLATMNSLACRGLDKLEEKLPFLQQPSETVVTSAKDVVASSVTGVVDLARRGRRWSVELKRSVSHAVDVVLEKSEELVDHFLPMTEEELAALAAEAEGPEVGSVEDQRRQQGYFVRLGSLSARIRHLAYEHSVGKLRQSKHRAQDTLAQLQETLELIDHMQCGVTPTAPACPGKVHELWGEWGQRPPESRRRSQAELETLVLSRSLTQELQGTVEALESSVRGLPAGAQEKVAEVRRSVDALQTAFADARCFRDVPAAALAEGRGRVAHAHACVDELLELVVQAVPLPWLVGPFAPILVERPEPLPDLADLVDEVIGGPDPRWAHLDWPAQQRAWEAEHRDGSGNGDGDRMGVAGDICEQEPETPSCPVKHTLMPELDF
Perilipin-5 (Homo sapiens) + 1-acylglycerol-3-phosphate O-acyltransferase ABHD5 (Homo sapiens), sequence (Q8WTS1 whole entry, looked up): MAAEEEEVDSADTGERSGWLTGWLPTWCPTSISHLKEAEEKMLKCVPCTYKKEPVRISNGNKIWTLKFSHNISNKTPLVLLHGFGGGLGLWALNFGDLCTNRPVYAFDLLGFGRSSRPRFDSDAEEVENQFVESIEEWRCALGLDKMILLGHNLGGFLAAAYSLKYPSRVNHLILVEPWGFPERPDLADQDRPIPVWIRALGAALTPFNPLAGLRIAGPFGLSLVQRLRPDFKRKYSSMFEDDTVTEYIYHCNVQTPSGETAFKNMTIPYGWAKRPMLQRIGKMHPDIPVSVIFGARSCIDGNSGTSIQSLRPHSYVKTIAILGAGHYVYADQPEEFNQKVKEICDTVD

inhibition, inactive:
O=C(NCc1ccccn1)c1c(O)c2c([nH]c1=O)CCCC2 3.03%, COc1ccc(C(C(=O)Nc2c(C)cccc2C)N2CCN(c3ccc(C)cc3)CC2)cc1 (configuration not stated) -0.48%, Nn1c(SCc2ccccc2)nnc1C1CCCCC1 7.84%, Cc1ccc2[nH]c(=O)c(CC=C(Cl)Cl)c(C)c2c1 1.26%, COc1ccc(N(Cc2cc3ccc(C)cc3[nH]c2=O)S(=O)(=O)c2ccccc2)cc1 -3.39%, Nc1cc(N2CCCCCC2)c2nonc2c1[N+](=O)[O-] 3.02%, Cn1cc(S(=O)(=O)N2CCN(c3ccc(F)cc3)CC2)c(=O)n(C)c1=O 2.58%, CCN(CC(=O)Nc1c(F)cccc1F)C(=O)c1ccc(-c2ccc(C(C)=O)cc2)o1 -6.21%, COc1ccc(-c2nnc3n2CCCCC3)cc1 2.02%, CCOc1cc(C(=O)Nc2c(C)ccc3nsnc23)cc(OCC)c1OCC -10.9%, CCSc1nc(O)c(C(c2cccc(OC)c2)c2c(O)nc(SCC)[nH]c2=O)c(=O)[nH]1 -4.24%, Cc1noc(C)c1NC(=O)Nc1ccc2c(c1)C(=O)N([C@H](C)CO)C[C@H](C)[C@@H](CN(C)S(=O)(=O)c1cn(C)cn1)O2 3.26%, COc1ccc(S(=O)(=O)N2CCN(C(=O)NC3CCCCC3)CC2)cc1 -2.23%, COC(=O)C1(C)NC(c2ccc(F)cc2)C2C(=O)N(c3ccccc3)C(=O)C21 (configuration not stated) -0.78%, O=c1cc(O)c(-c2cccc(C(F)(F)F)c2)c(Cl)[nH]1 1.03%, Cc1cccc(-c2ncc(CN3CCC(CO)(CCCc4ccccc4)CC3)cn2)c1 12.2%, CC(C(=O)c1ccc(-c2ccccc2)cc1)[n+]1cccc(Br)c1 (configuration not stated) 0.81%, COc1ccccc1NC(=O)CC(NCCN(C)C)C(=O)O (configuration not stated) 0.5%, NC1=NC(=O)S/C1=C\c1ccc(O)cc1 7.71%, CCN(CC(=O)Nc1ccc(Cl)c(S(=O)(=O)N(C)C)c1)Cc1nc2ccccc2c(=O)[nH]1 -4.43%, CCC(C)CN1C(=O)CSCC1(C)C(=O)NCc1ccccc1 (configuration not stated) -0.17%, NC(=O)COc1ccc(C23CC4CC(CC(C4)C2)C3)cc1 -7.75%, CC(/C=C/c1ccccc1)=N\NC(=O)C1CC1(C)c1ccccc1 (configuration not stated) -4.04%, Cc1ccc(S(=O)(=O)N(C)C)cc1NC(=O)c1ccccc1Br -0.6%, O=S(=O)(Nc1nccs1)c1ccc2c(c1)OCCO2 -5.22%, O=S(=O)(NCc1cccnc1)c1ccc(Cl)nc1 5.93%, CC[C@H](C)C(=O)N[C@H]1CCCN1C(=O)/C=C/c1ccccc1 1.82%, COc1ccc(CN(C)Cc2nc3cc(OC)c(OC)cc3c(=O)[nH]2)c(OC)c1 3.55%, CCN1CCN(CCNC(=O)c2ccc3c(c2)NC(=O)/C(=C\c2cccc(Cl)c2)S3)CC1 12.3%, O=C(Nc1nonc1-c1ccc(Cl)cc1)c1ccco1 -2.13%, CCc1ccc(C(=O)CSc2nnc(C)c(=O)[nH]2)cc1 -3.63%, COc1cc(NC(=S)NCCSc2ccc(C)cc2)cc(OC)c1 -1.88%, N#C/C(=C(\O)C(F)(F)F)c1nnc2n1CCCCC2 4.79%, Cc1ccccc1/C=C\c1nc(O)c([N+](=O)[O-])c(=O)[nH]1 15.6%, COCCCNC(NC(=O)c1ccc(C)cc1)C(Cl)(Cl)Cl (configuration not stated) -2.85%, Cc1cc(C)nc(SCc2nnc(SCC(=O)Nc3ncc(C)s3)n2Cc2ccco2)n1 19.3%, Cc1nc(-c2ccc(Cl)cc2)sc1C(=O)CBr 9.2%, COc1ccc(C(C(=O)NCc2ccccc2)n2c(=O)c(-c3ccccc3)nc3ccccc32)cc1 (configuration not stated) 18.6%, Cc1noc(C)c1COc1ccccc1C(=O)N(C)CC(=O)Nc1cccc(F)c1 8.24%, COC(=O)c1ccc(COC(=O)C2CCN(S(=O)(=O)c3c(Cl)cccc3Cl)CC2)o1 1.49%, COc1ccccc1C(=O)c1ccccc1C(=O)c1ccccc1 -6.91%, COCCN1CCn2c(nc3cc(NS(C)(=O)=O)ccc32)C1 3.04%, CCC1(c2ccccc2)NC(=O)N(CC(=O)c2ccc3c(c2)OCO3)C1=O (configuration not stated) 6.66%, COc1ccc(-n2cc(CN(C)Cc3n[nH]c(=O)[nH]3)c(-c3cccc(F)c3)n2)cc1 7.9%, CC(=O)c1c(C)[nH]c(C(=O)COc2ccc3c(C)cc(=O)oc3c2)c1C -4.41%, Cc1ccnc(NC(=O)c2ccc(Cl)c([N+](=O)[O-])c2)c1 5.06%, O=C(CSc1nc(C2CC2)nc2ccccc12)Nc1cccc(O)c1 -2.61%

inhibition, active:
Nc1cccc(OCCCCCOc2cccc(N)c2)c1 68.8%, CN1CCC[C@@H]1CCO[C@](C)(c1ccccc1)c1ccc(Cl)cc1 24.5%, Cc1cccc(C=CC(=O)c2ccc(Cl)cc2)c1 34.8%, O=c1[nH][nH]c2c1[C@H](c1ccc(Cl)cc1)O[C@H](CCc1ccccc1)C2 29.6%, COCCN(CCOC)c1nc(N)c2c(N)nc3c(c2c1C#N)CC(=O)N3Cc1ccc(Cl)cc1 32.7%, Cc1cccc(NC(=O)c2nc(S(=O)(=O)Cc3ccccc3)ncc2Cl)c1 72.4%, CCN1CCC(O)(/C=C/c2ccc(C)cc2)C(C(=O)/C=C/c2ccc(C)cc2)C1 (configuration not stated) 75%, COC(=O)C1(C)NC(c2ccccc2OC)C2C(=O)N(c3ccccc3)C(=O)C21 (configuration not stated) 69.3%, O=C(/C=C/c1ccc(Cl)c([N+](=O)[O-])c1)c1ccc(O)cc1 67.9%, NC(=O)c1nsc(C(=O)N(CC(=O)NCc2ccc(F)cc2)Cc2ccco2)c1N 36%
